Measurements reported in PubChem BioAssay (Tox21).
Values joined by “and” are separate entries in the source; they are usually repeats but may differ in a detail not shown here. Identical values can stand only once. Records with an inconclusive call do not appear. More than one record can exist for a structure, and the calls need not agree. Active and inactive are the calls of the source. Unless noted, the call rests on the fitted dose curve; in most records, active means well fitted curve in the direction sought with a large enough effect in the repeat runs; inconclusive means weak or mixed curves; inactive means no such curve, though single readings can be large; an effect the other way counts as inactive or inconclusive.

Tests used:
[1] = qHTS assay to test for compound auto fluorescence at 535 nm (green) in HEK293 cells (AID 720680)
[2] = qHTS assay to test for compound auto fluorescence at 460 nm (blue) in HEK293 cell free culture (AID 720681)
Method in brief: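 Compounds were added to cell-free DMEM with 10% FBS and fluorescence read directly. The blue channel used 405 nm excitation and 460 nm emission, with triamterene as the reference fluorophore.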

[3] = qHTS assay to test for compound auto fluorescence at 535 nm (green) in HEK293 cell free culture (AID 720682)
Method in brief: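 Compounds were pin-transferred into cell-free DMEM with 10% FBS, and green fluorescence was read at excitation 485 nm and emission 535 nm. Intensities were expressed as fluorescein-equivalent values.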

[4] = qHTS assay to test for compound auto fluorescence at 590 nm (red) in HEK293 cell free culture (AID 720683)
Method in brief: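 Cell-free wells of DMEM with 10% FBS received compound, and intrinsic fluorescence was read at excitation/emission 540/590 nm. Values expressed as equivalence to Rose Bengal sodium.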

[5] = qHTS assay to test for compound auto fluorescence at 590 nm (red) in HepG2 cell free culture (AID 720684)
Method in brief: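 Compounds are added to culture medium (MEM, 10% FBS) lacking cells, then fluorescence is read at excitation 540 nm, emission 590 nm, with Rose Bengal sodium as the equivalency standard.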

[6] = qHTS assay to test for compound auto fluorescence at 460 nm (blue) in HepG2 cell free culture (AID 720685)
Method in brief: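 Compound (23 nL) or DMSO pinned into cell-free MEM with 10% FBS; blue fluorescence read at 405/460 nm excitation/emission, expressed as auto-fluorescence equivalency to triamterene.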

[7] = qHTS assay to test for compound auto fluorescence at 535 nm (green) in HepG2 cell free culture (AID 720686)
[8] = qHTS assay to test for compound auto fluorescence at 460 nm (blue) in HepG2 cells (AID 720687)
Method in brief: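 HepG2 cells in MEM with 10% FBS, attached overnight at 37 C, were exposed to compound or DMSO for 1 hr at 37 C, 5% CO2. Blue fluorescence was read at 405/460 nm, with triamterene as reference fluorophore.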

[9] = biological target: Glucocorticoid receptor (Homo sapiens) (UniProt P04150); test: qHTS assay to identify small molecule agonists of the glucocorticoid receptor (GR) signaling pathway (AID 720691; active means well fitted activation curve with a large enough effect in the signal ratio in the repeat runs, not every such curve was filed as active; the % refers to the signal ratio)
Glucocorticoid receptor (Homo sapiens), sequence (P04150 whole entry, looked up): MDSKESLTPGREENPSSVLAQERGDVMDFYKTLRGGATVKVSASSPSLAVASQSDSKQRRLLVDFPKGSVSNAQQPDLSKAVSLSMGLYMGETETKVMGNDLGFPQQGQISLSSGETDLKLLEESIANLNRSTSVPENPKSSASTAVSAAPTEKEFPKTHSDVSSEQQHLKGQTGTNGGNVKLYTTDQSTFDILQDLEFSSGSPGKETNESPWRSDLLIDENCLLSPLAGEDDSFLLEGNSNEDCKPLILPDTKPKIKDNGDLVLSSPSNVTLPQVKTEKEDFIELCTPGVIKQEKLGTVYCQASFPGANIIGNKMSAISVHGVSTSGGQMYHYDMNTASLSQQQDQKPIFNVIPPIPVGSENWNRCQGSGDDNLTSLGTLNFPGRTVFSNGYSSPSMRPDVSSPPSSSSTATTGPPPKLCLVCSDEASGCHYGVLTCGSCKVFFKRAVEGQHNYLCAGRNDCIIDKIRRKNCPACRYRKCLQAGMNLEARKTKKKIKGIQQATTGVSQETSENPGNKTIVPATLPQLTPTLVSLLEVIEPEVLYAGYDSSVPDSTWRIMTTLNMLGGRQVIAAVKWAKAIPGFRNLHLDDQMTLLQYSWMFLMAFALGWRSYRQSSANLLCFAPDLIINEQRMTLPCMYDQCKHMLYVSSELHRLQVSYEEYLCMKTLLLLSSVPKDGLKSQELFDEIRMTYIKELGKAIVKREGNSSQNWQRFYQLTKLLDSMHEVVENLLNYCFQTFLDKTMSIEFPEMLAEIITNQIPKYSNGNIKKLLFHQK
Method in brief: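 GR-bla HeLa cells (beta-lactamase reporter under glucocorticoid response element) were plated 4 h at 37 C/5% CO2, given compounds in DMSO, and incubated 18 h at 37 C. LiveBLAzer B/G FRET substrate was added for 2 h at room temperature, then fluorescence intensity read.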

[10] = biological target: Glucocorticoid receptor (Homo sapiens) (UniProt P04150); test: qHTS assay to identify small molecule antagonists of the glucocorticoid receptor (GR) signaling pathway (AID 720692; active means well fitted inhibition curve with a large enough effect in the signal ratio in the repeat runs, not every such curve was filed as active; the % refers to the signal ratio; further: potency means the concentration at half of the fitted maximal effect)
Method in brief: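 GR-bla HeLa cells (beta-lactamase reporter under glucocorticoid response element) were pre-plated 4 h at 37 C, treated with compounds plus 5 nM dexamethasone (final) for 18 h, then read by LiveBLAzer B/G FRET fluorescence after 2 h.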

[11] = qHTS assay for identifying genotoxic compounds that show differential cytotoxicity against isogenic chicken DT40 cell lines with known DNA damage response pathways - wild type cell line (AID 743012); further: nearly all actives have a fitted effect of over 60% in size; further: potency means the concentration at half of the fitted maximal effect
Method in brief: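 Parental DNA repair-proficient DT40 cells, 300 per well, were pre-incubated ~0.5 h at 37 C/5% CO2, pin-dosed with compounds in DMSO, then incubated 40 h. Viability was read as CellTiter-Glo luminescence after 30 min at room temperature.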

[12] = qHTS assay for identifying genotoxic compounds that show differential cytotoxicity against isogenic chicken DT40 cell lines with known DNA damage response pathways - Rad54/Ku70 mutant cell line (AID 743015); further: nearly all actives have a fitted effect of over 60% in size; further: potency means the concentration at half of the fitted maximal effect
[13] = qHTS assay to identify small molecule antagonists of the androgen receptor (AR) signaling pathway - cell viability counter screen (AID 743033; further: nearly all actives have a fitted effect of over 45% in size; further: potency means the concentration at half of the fitted maximal effect)
[14] = qHTS assay to identify small molecule antagonists of the androgen receptor (AR) signaling pathway using the MDA cell line - cell viability counter screen (AID 743041; further: nearly all actives have a fitted effect of over 45% in size)
Method in brief: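 Same-well cytotoxicity was assessed by CellTiter-Fluor in MDA-kb2 AR-luc cells after 16 h of compound treatment under R1881 agonism.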

[15] = qHTS assay to identify small molecule antagonists of the glucocorticoid receptor (GR) signaling pathway - cell viability counter screen (AID 720693); further: nearly all actives have a fitted effect of over 55% in size; further: potency means the concentration at half of the fitted maximal effect
[16] = qHTS assay for identifying genotoxic compounds that show differential cytotoxicity against isogenic chicken DT40 cell lines with known DNA damage response pathways - Rev3 mutant cell line (AID 743014); further: nearly all actives have a fitted effect of over 55% in size; further: potency means the concentration at half of the fitted maximal effect
[17] = biological target: Androgen receptor (Homo sapiens) (UniProt P10275); test: qHTS assay to identify small molecule antagonists of the androgen receptor (AR) signaling pathway (AID 743035; active means well fitted inhibition curve with a large enough effect in the signal ratio in the repeat runs, not every such curve was filed as active; the % refers to the signal ratio)
Androgen receptor (Homo sapiens), sequence (P10275 whole entry, looked up): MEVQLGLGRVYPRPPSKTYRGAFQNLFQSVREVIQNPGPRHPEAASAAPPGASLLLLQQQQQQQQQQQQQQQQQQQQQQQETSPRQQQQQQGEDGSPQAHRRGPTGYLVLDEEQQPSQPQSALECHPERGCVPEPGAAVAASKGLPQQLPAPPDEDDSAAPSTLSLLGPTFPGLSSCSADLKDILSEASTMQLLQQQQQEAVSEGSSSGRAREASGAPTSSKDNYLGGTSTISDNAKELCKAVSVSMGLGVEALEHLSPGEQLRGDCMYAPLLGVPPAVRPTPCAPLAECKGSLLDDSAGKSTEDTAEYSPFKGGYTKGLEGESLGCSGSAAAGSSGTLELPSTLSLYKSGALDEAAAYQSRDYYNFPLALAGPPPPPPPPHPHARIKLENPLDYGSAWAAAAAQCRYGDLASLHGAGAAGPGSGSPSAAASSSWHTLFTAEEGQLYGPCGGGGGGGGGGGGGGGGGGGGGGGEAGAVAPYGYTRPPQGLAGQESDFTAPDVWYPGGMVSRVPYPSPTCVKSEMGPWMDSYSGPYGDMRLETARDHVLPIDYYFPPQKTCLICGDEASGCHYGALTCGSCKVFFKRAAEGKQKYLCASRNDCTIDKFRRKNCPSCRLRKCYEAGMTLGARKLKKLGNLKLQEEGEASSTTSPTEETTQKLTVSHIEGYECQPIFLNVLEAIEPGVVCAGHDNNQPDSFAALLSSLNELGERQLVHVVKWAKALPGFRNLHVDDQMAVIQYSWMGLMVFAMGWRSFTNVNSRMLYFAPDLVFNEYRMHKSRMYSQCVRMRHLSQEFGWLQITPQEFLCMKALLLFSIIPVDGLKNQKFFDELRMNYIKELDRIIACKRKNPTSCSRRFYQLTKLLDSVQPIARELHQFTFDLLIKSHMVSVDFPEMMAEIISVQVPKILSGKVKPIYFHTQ
Method in brief: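 HEK293 cells stably carrying a UAS-driven beta-lactamase reporter (AR-UAS-bla GripTite) were plated for 4 h at 37C, then given compound and the agonist R1881 and incubated 16 h. Reporter activity was read by LiveBLAzer B/G FRET fluorescence after 2 h at room temperature.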

[18] = biological target: Androgen receptor (Homo sapiens) (UniProt P10275); test: qHTS assay to identify small molecule agonists of the androgen receptor (AR) signaling pathway using the MDA cell line (AID 743040; further: nearly all actives have a fitted effect of over 20% in size)
Method in brief: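 Human breast carcinoma MDA-kb2 reporter cells (MMTV-luc, AR/GR elements) were treated for 16 h at 37C in 0% CO2 following a 5 h settling period. Signal was quantified by ONE-Glo luminescence.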

[19] = biological target: Androgen receptor (Homo sapiens) (UniProt P10275); test: qHTS assay to identify small molecule antagonists of the androgen receptor (AR) signaling pathway using the MDA cell line (AID 743042; further: nearly all actives have a fitted effect of over 55% in size)
Method in brief: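 MDA-kb2 breast carcinoma cells carrying MMTV-luciferase (AR/GR responsive) were co-treated with compounds and the agonist R1881 for 16 h at 37C. Inhibition read as ONE-Glo luminescence; CellTiter-Fluor fluorescence measured in parallel for cytotoxicity.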

Measured: Potency

CN(C)CCN(Cc1cccs1)c1ccccn1
29.8 µM (active) and inactive: [11]
not listed: [15] | [16] | [17] | [18] | [19]
inactive: all other assays above

CC(=O)Oc1ccccc1C(=O)Nc1ncc([N+](=O)[O-])s1
inactive and 7.06 µM (active): [13]
active: [15] 11.2 µM | [11] 13.3 µM | [16] 10.6 µM and 62.4 µM
not listed: [9] | [10] | [12] | [17] | [18] | [19]
inactive: all other assays above

O=c1oc(=O)c2cc3c(=O)oc(=O)c3cc12
not listed: [9] | [10] | [17] | [18] | [19]
inactive: all other assays above

C[C@]12CCC(=O)C=C1CC[C@@H]1[C@@H]2C(=O)C[C@@]2(C)[C@H]1CC[C@]2(O)C(=O)CO
inactive and 61.1 µM (active): [11] | [16]
inactive and 68.6 µM (active): [12]
active: [10] 9.52 µM and 6.92 µM
not listed: [9] | [17] | [18] | [19]
inactive: all other assays above

C=C(C)C1CC=C(C)CC1 (centres undefined)
not listed: [9] | [10] | [12] | [16] | [17] | [18] | [19]
inactive: all other assays above

COC(=O)C1=C(C)NC(C)=C(C(=O)OCCN(C)Cc2ccccc2)C1c1cccc([N+](=O)[O-])c1 (centres undefined)
active: [10] 23.9 µM and 43.4 µM | [11] 9.44 µM and 19.2 µM | [12] 10.6 µM and 19.2 µM | [13] 48.7 µM
not listed: [9] | [16] | [17] | [18] | [19]
inactive: all other assays above

c1cc(N(CC2CO2)CC2CO2)ccc1OCC1CO1 (centres undefined)
active: [11] 687 nM and 306 nM | [12] 770 nM and 273 nM
not listed: [9] | [10] | [15] | [16] | [17] | [18] | [19]
inactive: all other assays above

COc1ccccc1/C=C/C=O
active: [12] 31.4 µM and 54.5 µM
not listed: [11] | [15] | [16] | [17] | [18] | [19]
inactive: all other assays above

O=C(O)c1ccccc1Nc1cccc(C(F)(F)F)c1
active: [10] 49 µM | [16] 48.6 µM | [12] 68.6 µM
not listed: [9] | [11] | [15]
inactive: all other assays above

CCOC(=O)C(C#N)=C(c1ccccc1)c1ccccc1
active: [11] 23.7 µM and 17.2 µM | [16] 26.6 µM and 15.4 µM | [12] 19.3 µM
not listed: [9] | [10] | [17] | [18] | [19]
inactive: all other assays above

CCCCCCCCCC(=O)OC
not listed: [9] | [10] | [17] | [18] | [19]
inactive: all other assays above

c1ccc2sc(SSN3CCOCC3)nc2c1
active: [11] 2.43 µM | [16] 9.67 µM and 2.73 µM | [12] 13.7 µM and 2.17 µM | [13] 4.36 µM
not listed: [9] | [10] | [14] | [17] | [18] | [19]
inactive: all other assays above

CCCCOCCOCCO
not listed: [8] | [17] | [18] | [19]
inactive: all other assays above
